High-throughput results deposited in PubChem by National Center for Advancing Translational Sciences (NCATS).
Most compounds without a hit are left out; they make up all but 9.3% or so of the library.
ELG1 repair inh – blocks ELG1-dependent DNA repair in HEK293T cells | HEK293T ELG1-luciferase reporter, luminescence, 16 h; DNA damage induced by 5-fluorouridine | Potency, µM (doses to about 46.1 µM), for the others: top-dose activity change, negative = inhibition, actives largely listed as inhibitors | 330,000 compounds, 2.3% hits | AID 504467; also: % is scaled to controls: 0 for no effect and ±100 for the full control effect; nearly all actives have a fitted effect of over 55% in size
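5-Fluorouridine DNA damage + compound/DMSO, 2,000 cells/well, 16 h, 37 °C/5% CO2. ONE-Glo, 30 min RT, luminescence. Readout = decrease in reporter signal.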
Rab9 prom act – Rab9 promoter activation; Huh7 Rab9 promoter-luciferase reporter, luminescence, 24 h; Potency, µM (doses to about 9.22 µM), for the others: at the top dose activation, negative = inhibition, hits mostly activators; 320,000 compounds, 2.8% hits; AID 485297; also: % of control where 0% means no effect; nearly all actives have a fitted effect of over 60% in size
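Promoter activation is measured as luciferase luminescence in Huh7 cells stably transfected with a Rab9 promoter–luciferase construct, following 24 h compound exposure at 37 °C and 10 min reagent incubation at ambient temperature.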
ELG1 genotox – genotoxicity induction in ELG1-luciferase HEK293T cells. HEK293T ELG1-luciferase reporter, luminescence, 16 h. Potency, µM (series often up to 46 µM), inactives show at the highest dose activity change, positive = activation, actives largely listed as activators. 330,000 compounds, 1.3% hits. AID 504466; also: % of control where 0% means no effect; nearly all actives have a fitted effect of over 60% in size
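16 hr compound incubation (37 °C, 5% CO2) of HEK293T cells carrying luciferase-tagged ELG1; luciferase then measured by ONE-Glo luminescence after 30 min at RT.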
SMN2 splice up – SMN2 splice variant enhancement. 210,000 compounds, 2.8% hits. Potency, µM (doses to about 46.1 µM), without a hit: top-dose activity change, positive = activation, usual class: activators. HEK293 SMN2-luciferase splicing reporter, luminescence, 30-36 h; also: % of control where 0% means no effect; nearly all actives have a fitted effect of over 55% in size
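HEK293 cells carry an SMN2 […]–luciferase reporter in which exon 7 inclusion puts luciferase in frame. Cells were plated 10-12 h before compound addition, then incubated 30-36 h at 37C. ONE-Glo luminescence was read; sodium butyrate at 4.5 mM final served as control.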
FLuc modulator – counter-screen for miR-21 project: firefly luciferase inhibitors or activators. AID 588342. Potency, µM (top dose mostly 57.5 µM), inactives show top-dose activity change, negative = inhibition, actives largely listed as inhibitors. 360,000 compounds, 6.9% hits. purified FLuc, Km substrates, luminescence inhibition. P08659;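 also: plate controls were vehicle for no effect and reference inhibitor for full effect; nearly all actives have a fitted effect of over 55% in size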
Target sequence (P08659 whole entry, looked up): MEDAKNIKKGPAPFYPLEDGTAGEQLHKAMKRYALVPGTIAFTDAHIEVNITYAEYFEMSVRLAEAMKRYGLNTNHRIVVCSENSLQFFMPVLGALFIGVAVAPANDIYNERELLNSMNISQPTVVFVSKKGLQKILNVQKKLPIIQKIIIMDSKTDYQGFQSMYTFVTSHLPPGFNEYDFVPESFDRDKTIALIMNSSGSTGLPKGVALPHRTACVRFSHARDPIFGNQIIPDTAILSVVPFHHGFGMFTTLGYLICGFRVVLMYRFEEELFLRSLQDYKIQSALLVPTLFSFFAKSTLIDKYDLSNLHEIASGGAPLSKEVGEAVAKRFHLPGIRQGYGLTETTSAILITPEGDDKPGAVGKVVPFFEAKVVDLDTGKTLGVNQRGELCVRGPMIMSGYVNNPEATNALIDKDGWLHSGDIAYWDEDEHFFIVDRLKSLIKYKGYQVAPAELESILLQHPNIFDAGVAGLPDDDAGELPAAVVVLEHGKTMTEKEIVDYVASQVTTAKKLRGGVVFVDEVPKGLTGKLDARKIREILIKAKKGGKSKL
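Biochemical qHTS of compounds, final roughly 60 µM downward over six points, against 10 nM purified firefly luciferase using Km concentrations of substrates (10 uM D-luciferin, 10 uM ATP) in Tris acetate pH 7.5 buffer; luminescence output.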
NPC1 prom act – NPC1 promoter activation. Potency, µM (doses to about 9.22 µM), inactives show at the highest dose activation, actives largely listed as activators. Huh7 NPC1 promoter luciferase reporter, 24 h. AID 485313. 320,000 compounds, 2.4% hits; also: % of control where 0% means no effect; nearly all actives have a fitted effect of over 60% in size
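Quantitative HTS used a cell-based reporter: Huh7 cells stably bearing the NPC1 promoter upstream of luciferase were treated with compounds for 24 h, and promoter activation was read as luminescence.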
An asterisk follows results filed as active; u = inconclusive; x = no result given. Calls follow the shape of the dose curve; as a rule, active = well fitted curve in the direction sought with a large enough effect; inconclusive = small, poorly fitted or top-dose-only effect, or another doubt; inactive = no such curve, though single readings can be large; an effect the other way counts as inactive or inconclusive. Potency is read from the fitted curve at half-maximal effect.

SMILES	ELG1 repair inh	Rab9 prom act	ELG1 genotox	SMN2 splice up	FLuc modulator	NPC1 prom act
O=S(=O)(Nc1ccc2c(c1)OCO2)c1cccs1	-0.9%	2.0%	-1.8%	-3.2%	-2.9%	0.1%
C=CC[C@H](CC(=O)N(CCO)Cc1ccccc1)C(=O)N[C@H](COC(=O)[C@@H](CC=C)CC(=O)OC(C)(C)C)Cc1ccccc1	u	x	-10.6%	x	x	x
CCCCCn1nc(C(=O)OCc2nc(N)nc(Nc3ccccc3)n2)c2ccccc2c1=O	-26.5%	x	0.7%	x	x	x
O=C(COc1ccc(Cl)cc1Cl)NC(=O)NC1CCCC1	u	u	u	x	9.53µM*	u
O=C(NCCOc1ccccc1Cl)c1cc(F)c(F)cc1Cl	u	2.24µM*	u	x	5.36µM*	2.82µM*
O=C(/C=C/Nc1ccc(F)c(F)c1)c1cccs1	u	2.51µM*	u	x	0.953µM*	3.16µM*
Cc1cc(N/N=C/c2ccccc2Cl)nc(NCc2ccccc2)n1	u	-5.2%	-7.5%	-31.0%	7.57µM*	-2.0%
COc1ccc2[nH]cc(/C=C/C(=O)c3ccccc3)c2c1	u	1.58µM*	u	x	3.38µM*	3.16µM*
CCn1cc(/C=N\NC(=O)c2csc3ccccc23)c(C)n1	u	9.5%	28.6%	-10.8%	u	0.9%
CCCCN(C)C(=O)Cn1cnc2sc(C)c(S(=O)(=O)N3CCN(c4ccccc4OC)CC3)c2c1=O	5.17µM*	-2.0%	-17.4%	7.1%	-0.1%	-2.4%
O=C(Nc1ccc2cn[nH]c2c1)c1c(Cl)cccc1Cl	-12.8%	-2.4%	-3.3%	-1.7%	-4.5%	0.0%
Cc1ccc(C(=O)COC(=O)c2cc(=O)[nH]c3ccccc23)cc1	25.0%	3.1%	u	u	u	6.2%
CCCCn1c(N)c(N(CC(C)C)C(=O)COC(=O)Cc2cccc(OC)c2)c(=O)[nH]c1=O	2.3%	-1.4%	-0.5%	x	-3.5%	-4.1%
Cc1ccc(NC(=O)c2ccco2)c(NC(=O)Cc2cccs2)c1	-4.2%	-0.1%	0.3%	17.6%	3.5%	-1.3%
CCc1ccc(NC(=O)CCC(=O)c2ccccc2)cc1	5.5%	-6.5%	3.1%	x	13.5µM*	-0.1%
Cc1nn(Cc2c(F)c(F)c(F)c(F)c2F)c(C)c1NC(=O)c1cccc(COc2ccccc2Cl)c1	u	0.355µM*	u	10µM*	6.01µM*	0.501µM*
CCOCCCNC(=O)C1CCN(C(=O)c2cc3sccc3n2C)CC1	x	x	x	-4.8%	4.0%	x
CC(C)(C)c1ccccc1NC(=O)c1ccc2c(c1)SC1=NS(=O)(=O)CCN12	20.6µM*	-4.1%	-11.4%	x	-3.0%	1.3%
COc1ccc(Nc2cc(C(=O)NCCCN3CCOCC3)c3ccccc3n2)cc1	-0.7%	-1.1%	-5.2%	x	u	-1.8%
Cc1cc2c(=O)n(C)c(SCC(=O)Nc3ccccc3C)nc2s1	u	2.5%	2.3%	x	1.2%	1.1%
N#Cc1ccc(S(=O)(=O)N2CCc3[nH]c4ccc(F)cc4c3C2)cc1	16.4%	-3.6%	-5.0%	x	-3.2%	0.4%
COCCn1c(-c2cc(OC)c(OC)c(OC)c2)nc2oc3ccccc3c(=O)c2c1=O	-13.1%	2.0%	-8.6%	14.1µM*	-0.4%	-0.8%
O=C(COC(=O)c1ccccc1Br)Nc1ccc(F)cc1	u	7.3%	u	11.3%	19µM*	-1.5%
